# According to PubChem BioAssay (NCATS):
# Where “and” joins values, the source holds several entries; their conditions need not be identical. Equal entries are not always repeated. Inconclusive results are not listed. A call without a number means that no potency is given here. Calls of active or inactive are those of the source. Unless noted, calls follow the shape of the full dose curve. Residues, ends and D or L forms follow the SMILES beside them.
# Legend:
# [1] = target: Bile acid receptor (Homo sapiens) (UniProt Q96RI1); assay: qHTS assay for small molecule agonists of farnesoid X receptor signaling (AID 588527); conditions: HEK293T FXR-UAS-bla, beta-lactamase ratio, 16 h; stronger effect = higher value
# Outline: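 Read-out: beta-lactamase reporter fluorescence with CCF4 substrate in GeneBLAzer FXR-UAS-bla HEK293T cells, after 16 h compound exposure at 37 C. Response scaled between DMSO basal (0%) and chenodeoxycholic acid at 100 uM (100%).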
# [2] = target: Bile acid receptor (Homo sapiens) (UniProt Q96RI1); assay: qHTS assay for small molecule antagonists of farnesoid X receptor signaling (AID 588526); conditions: HEK293T FXR-UAS-bla, beta-lactamase ratio, antagonist mode; series mostly up to 76.7 µM; also: potency is read from the fitted curve at half-maximal effect
# Outline: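 Concentration-response titrations were fitted to the Hill equation for half-maximal inhibition and maximal response, with data normalised to 50 uM chenodeoxycholic acid and DMSO control wells. Cells: FXR-UAS-bla HEK293T, dialyzed FBS.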
# [3] = target: Glucocorticoid receptor (Homo sapiens) (UniProt P04150); assay: qHTS assay for small molecule agonists of glucocorticoid receptor signaling (AID 588532; active = well fitted curve in the direction sought with a large enough effect in the signal ratio, with a control signal flat; the % refers to the signal ratio); conditions: HeLa MMTV-bla, beta-lactamase ratio, agonist, 18 h; stronger effect = higher value; percent of dexamethasone control, DMSO zero
# Outline: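 Stimulation of a glucocorticoid response element-driven beta-lactamase gene was measured in HeLa cells. Responses were scaled between DMSO basal and 0.1 uM dexamethasone, then fitted for half-maximal stimulation.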
# [4] = target: Peroxisome proliferator-activated receptor delta (Homo sapiens) (UniProt Q03181); assay: qHTS assay for small molecule agonists of peroxisome proliferator-activated receptor delta signaling (AID 588534); conditions: HEK293T PPARdelta-UAS-bla, beta-lactamase ratio, 18 h; series mostly up to 76.7 µM
# Outline: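 EC50 and efficacy values derive from Hill fits of a concentration series in a beta-lactamase reporter cell assay. Exposure is 18 hrs at 37 C, with CCF4 fluorescence as the readout.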
# [5] = target: Peroxisome proliferator-activated receptor gamma (Homo sapiens) (UniProt P37231); assay: qHTS assay for small molecule agonists of peroxisome proliferator-activated receptor gamma signaling (AID 588536; active = well fitted curve in the direction sought with a large enough effect in the signal ratio, with a control signal flat, not every such curve was filed as active; the % refers to the signal ratio); conditions: HEK293 PPARg-UAS-bla, beta-lactamase ratio, 16 h, percent of rosiglitazone response, DMSO as zero; series mostly up to 76.7 µM
# Outline: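 Beta-lactamase reporter read-out: CCF4 fluorescence (ex 405, em 460/530 nm) after 2 h at RT. HEK293 GeneBLAzer cells were treated for 16 h at 37 C. Hill fits gave EC50 and efficacy versus 2 uM rosiglitazone (100%) and DMSO (0%).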
# [6] = target: Glucocorticoid receptor (Homo sapiens) (UniProt P04150); assay: qHTS assay for small molecule antagonists of glucocorticoid receptor signaling (AID 588533; active = well fitted inhibition curve with a large enough effect in the signal ratio, with a control signal flat, not every such curve was filed as active; the % refers to the signal ratio;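 also: cells stimulated with 2 nM dexamethasone as agonist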; also: potency is read from the fitted curve at half-maximal effect); conditions: HeLa MMTV-bla, GRE beta-lactamase ratio, antagonist mode, 18 h; series mostly up to 76.8 µM
# Outline: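 Antagonist-mode qHTS: compound titrations added to GRE-bla HeLa cells, then dexamethasone 2 nM final; 18 h, 37 C. CCF4 FRET fluorescence normalized to dexamethasone and DMSO; IC50 from Hill fit.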
# [7] = qHTS assay for small molecule antagonists of peroxisome proliferator-activated receptor delta signaling (AID 588535; active = well fitted inhibition curve with a large enough effect in the signal ratio, with a control signal flat, not every such curve was filed as active; the % refers to the signal ratio;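 as to max response: cells co-treated with a PPAR-delta agonist as stimulator during compound exposure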); conditions: HEK293T PPARd-UAS-bla, beta-lactamase FRET ratio, 18 h; 460 nm channel
# Outline: (§1)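 Compounds tested in titration on PPAR-delta-UAS-bla HEK293T cells grown in charcoal/dextran-stripped serum (2%); beta-lactamase activity read via CCF4 emission at 460 and 530 nm.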
# [8] = target: Peroxisome proliferator-activated receptor delta (Homo sapiens) (UniProt Q03181); assay: as above; conditions: HEK293T PPARd-UAS-bla, beta-lactamase FRET ratio, 18 h; series mostly up to 76.7 µM
# Outline: as §1
# [9] = target: Peroxisome proliferator-activated receptor gamma (Homo sapiens) (UniProt P37231); assay: qHTS assay for small molecule antagonists of peroxisome proliferator-activated receptor gamma signaling (AID 588537; active = well fitted inhibition curve with a large enough effect in the signal ratio, with a control signal flat, not every such curve was filed as active; the % refers to the signal ratio;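 also: reporter cells co-stimulated with 50 nM rosiglitazone agonist during compound treatment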); conditions: HEK293 PPARg-UAS-bla, beta-lactamase ratio, antagonist mode; series mostly up to 76.8 µM
# Outline: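 HEK293 cells, PPAR-gamma-UAS-bla, 3000/well. Pre-incubation 6-6.5 h, 37 C. Compound titration with rosiglitazone 50 nM final, 16 h. CCF4 dye, 2 h RT, dual-emission fluorescence.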
# Chain of Glucocorticoid receptor (Homo sapiens) (P04150 whole entry, looked up): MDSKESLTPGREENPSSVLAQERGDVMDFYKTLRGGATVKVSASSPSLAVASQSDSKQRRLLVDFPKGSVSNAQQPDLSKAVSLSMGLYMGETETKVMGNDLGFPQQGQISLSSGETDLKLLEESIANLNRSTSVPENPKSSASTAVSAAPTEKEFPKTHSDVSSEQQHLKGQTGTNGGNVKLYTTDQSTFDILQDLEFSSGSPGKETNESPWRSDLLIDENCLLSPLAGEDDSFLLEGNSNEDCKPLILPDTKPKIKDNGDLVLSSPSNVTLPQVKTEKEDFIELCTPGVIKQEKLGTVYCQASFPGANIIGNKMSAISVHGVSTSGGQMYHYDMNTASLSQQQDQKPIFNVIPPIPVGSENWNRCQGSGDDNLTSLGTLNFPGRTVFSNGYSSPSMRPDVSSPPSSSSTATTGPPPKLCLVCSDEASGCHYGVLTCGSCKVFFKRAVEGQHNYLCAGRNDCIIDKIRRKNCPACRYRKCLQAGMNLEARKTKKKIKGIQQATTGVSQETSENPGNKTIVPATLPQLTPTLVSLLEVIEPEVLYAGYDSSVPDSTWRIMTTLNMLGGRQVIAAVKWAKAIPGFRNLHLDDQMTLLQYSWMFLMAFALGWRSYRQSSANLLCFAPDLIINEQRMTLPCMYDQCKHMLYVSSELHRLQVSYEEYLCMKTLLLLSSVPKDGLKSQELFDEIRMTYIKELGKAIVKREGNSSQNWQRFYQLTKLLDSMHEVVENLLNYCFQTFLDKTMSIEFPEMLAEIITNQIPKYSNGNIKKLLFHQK
# Chain of Peroxisome proliferator-activated receptor delta (Homo sapiens) (Q03181 whole entry, looked up): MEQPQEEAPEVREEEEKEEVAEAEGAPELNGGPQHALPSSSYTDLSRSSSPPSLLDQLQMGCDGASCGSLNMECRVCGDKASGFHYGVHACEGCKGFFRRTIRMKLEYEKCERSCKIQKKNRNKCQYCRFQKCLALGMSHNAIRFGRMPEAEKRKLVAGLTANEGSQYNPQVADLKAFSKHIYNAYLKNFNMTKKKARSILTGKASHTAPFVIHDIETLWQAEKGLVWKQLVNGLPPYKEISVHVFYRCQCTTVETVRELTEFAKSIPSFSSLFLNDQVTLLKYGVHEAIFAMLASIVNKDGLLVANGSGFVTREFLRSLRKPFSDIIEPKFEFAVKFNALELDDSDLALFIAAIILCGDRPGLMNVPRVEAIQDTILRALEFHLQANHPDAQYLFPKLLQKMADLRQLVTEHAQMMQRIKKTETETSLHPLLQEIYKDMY
# Chain of Bile acid receptor (Homo sapiens) (Q96RI1 whole entry, looked up): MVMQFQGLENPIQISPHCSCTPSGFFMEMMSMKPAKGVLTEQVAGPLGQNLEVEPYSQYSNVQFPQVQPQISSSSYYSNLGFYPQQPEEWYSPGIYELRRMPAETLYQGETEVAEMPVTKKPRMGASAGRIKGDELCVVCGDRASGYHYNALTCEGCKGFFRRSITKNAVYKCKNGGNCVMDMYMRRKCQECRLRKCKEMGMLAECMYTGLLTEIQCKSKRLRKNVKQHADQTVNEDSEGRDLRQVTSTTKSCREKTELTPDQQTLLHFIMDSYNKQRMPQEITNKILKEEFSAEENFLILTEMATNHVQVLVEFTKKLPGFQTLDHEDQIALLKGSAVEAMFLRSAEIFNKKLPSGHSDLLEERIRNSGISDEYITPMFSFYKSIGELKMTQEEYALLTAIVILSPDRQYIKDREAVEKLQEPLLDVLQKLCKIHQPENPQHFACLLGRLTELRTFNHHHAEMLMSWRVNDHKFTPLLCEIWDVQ
# Chain of Peroxisome proliferator-activated receptor gamma (Homo sapiens) (P37231 whole entry, looked up): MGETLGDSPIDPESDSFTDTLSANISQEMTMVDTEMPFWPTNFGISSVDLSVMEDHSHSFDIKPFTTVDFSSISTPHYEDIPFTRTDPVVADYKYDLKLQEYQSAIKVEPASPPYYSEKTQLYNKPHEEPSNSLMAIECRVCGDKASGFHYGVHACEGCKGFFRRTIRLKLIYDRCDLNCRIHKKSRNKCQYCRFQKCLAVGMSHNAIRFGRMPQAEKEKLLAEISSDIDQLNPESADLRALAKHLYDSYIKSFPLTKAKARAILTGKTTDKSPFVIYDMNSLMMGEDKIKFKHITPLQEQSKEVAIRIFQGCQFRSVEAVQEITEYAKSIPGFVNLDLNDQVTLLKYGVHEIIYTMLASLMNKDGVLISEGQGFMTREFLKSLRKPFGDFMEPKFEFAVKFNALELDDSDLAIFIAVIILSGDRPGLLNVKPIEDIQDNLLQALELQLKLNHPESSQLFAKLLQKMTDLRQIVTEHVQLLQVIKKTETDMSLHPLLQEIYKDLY
smiles,measurement,setting,value
CN(C)c1ccc2nc3ccc(=[N+](C)C)cc-3sc2c1,activation,[1],-2.46% (inactive)
CN1C[C@H](C(=O)N[C@]2(C)O[C@@]3(O)[C@@H]4CCCN4C(=O)[C@H](Cc4ccccc4)N3C2=O)C=C2c3cccc4[nH]cc(c34)C[C@H]21,Potency,[2],39.8 µM (active)
same,activation,[1],2.53% (inactive)
same,activation,[3],-6.8% (inactive)
C[C@]12CCC(=O)C=C1CC[C@@H]1[C@@H]2CC[C@]2(C)C(=O)CC[C@@H]12,Potency,[2],inactive
same,activation,[1],-2.26% (inactive)
same,outcome,[4],inactive
same,outcome,[5],inactive
CC(=O)Nc1ccccc1,activation,[1],3.71% (inactive)
same,outcome,[4],inactive
COc1cc(C=O)ccc1O,activation,[1],-1.98% (inactive) and -0.968% (inactive)
same,outcome,[4],inactive
O=c1[nH]c(=O)n([C@H]2C[C@H](O)[C@@H](CO)O2)cc1Br,activation,[1],-3.6% (inactive)
same,outcome,[4],inactive
COP(=S)(OC)Oc1cc(Cl)c(Cl)cc1Cl,activation,[3],-3.3% (inactive)
same,Potency,[6],inactive
same,outcome,[4],inactive
same,max response,[7],28.8%
same,outcome,[8],inactive
same,outcome,[5],inactive
same,outcome,[9],inactive
C[C@]12CCC(=O)C=C1CC[C@@H]1[C@@H]2CC[C@@]2(C)[C@H]1CC[C@]2(C)O,Potency,[6],15.8 µM (active)
Cc1noc(NS(=O)(=O)c2ccc(N)cc2)c1C,activation,[1],1.48% (inactive)
same,outcome,[4],inactive
Nc1nc(Cl)nc2c1ncn2[C@H]1C[C@H](O)[C@@H](CO)O1,activation,[1],-0.12% (inactive)
same,outcome,[4],inactive
Oc1cccc(O)c1,activation,[1],-2.84% (inactive)
same,outcome,[4],inactive
CC(C)NC(C)C,activation,[3],-3.7% (inactive)
same,Potency,[6],inactive
same,outcome,[4],inactive
same,outcome,[5],inactive
COP(=S)(OC)Oc1ccc(SC)c(C)c1,activation,[3],-2.46% (inactive) and 5.56% (inactive)
same,Potency,[6],inactive
same,outcome,[4],inactive
same,max response,[7],3.56%
same,outcome,[8],inactive
same,outcome,[5],inactive
same,outcome,[9],inactive
CC1(C)C(C=C(Cl)Cl)C1C(=O)OC(C#N)c1cccc(Oc2ccccc2)c1 (centres undefined),activation,[3],-2.93% (inactive)
same,Potency,[6],inactive
same,outcome,[9],inactive
O=C(O)CCCCC1CCSS1 (centres undefined),outcome,[4],inactive
CC(=O)NS(=O)(=O)c1ccc(N)cc1,outcome,[4],inactive
COc1cc(OC)c(OC)cc1C=O,activation,[3],3.74% (inactive)
same,Potency,[6],inactive
same,outcome,[5],inactive
NC(=O)c1ccccc1O,activation,[1],-3.79% (inactive)
same,outcome,[4],inactive
CC(O)C(=O)O (centres undefined),activation,[1],-0.922% (inactive)
same,outcome,[4],inactive
COc1ccc(C(=O)c2ccccc2)c(O)c1,activation,[1],-3.45% (inactive) and -6.15% (inactive)
same,outcome,[4],inactive
Nc1ccccc1,activation,[3],-2.91% (inactive)
same,Potency,[6],inactive
same,outcome,[4],inactive
same,max response,[7],1.43%
same,outcome,[8],inactive
same,outcome,[5],inactive
same,outcome,[9],inactive
CC(=O)c1ccc(S(=O)(=O)NC(=O)NC2CCCCC2)cc1,activation,[1],-2.29% (inactive) and -1.81% (inactive)
same,outcome,[4],inactive
CC12CCC(CC1)C(C)(C)O2,activation,[1],-0.483% (inactive)
same,outcome,[4],inactive
Cc1cc(C)nc(NS(=O)(=O)c2ccc(N)cc2)n1,activation,[1],1.04% (inactive) and -0.0754% (inactive)
same,outcome,[4],inactive
Oc1ccccc1,activation,[1],0.295% (inactive) and -0.629% (inactive) and -5.57% (inactive)
same,outcome,[4],inactive
Nc1ccc(C(=O)O)cc1,activation,[1],2.28% (inactive)
same,outcome,[4],inactive
O=C(O)c1cc(O)c(O)c(O)c1,outcome,[4],inactive
Cn1c(=O)c2[nH]cnc2n(C)c1=O,activation,[1],0.492% (inactive)
same,outcome,[4],inactive
CN=C(NC#N)NCCSCc1nc[nH]c1C,activation,[1],1.62% (inactive)
same,outcome,[4],inactive
c1ccc2sc(SSc3nc4ccccc4s3)nc2c1,activation,[1],4.39% (inactive)
same,outcome,[4],inactive
S=P(N1CC1)(N1CC1)N1CC1,activation,[1],4.46% (inactive)
same,outcome,[4],inactive
O=C(O)Cc1cccc2ccccc12,activation,[1],-0.869% (inactive) and 1.54% (inactive)
same,outcome,[4],inactive
NCCc1ccc(O)cc1,activation,[3],18.1% (inactive)
same,Potency,[6],inactive
same,outcome,[4],inactive
same,max response,[7],-1.35%
same,outcome,[8],inactive
same,outcome,[5],inactive
CCCC(C)(COC(N)=O)COC(N)=O,activation,[3],-13.9% (inactive)
same,Potency,[6],inactive
same,outcome,[4],inactive
same,max response,[7],-25.1%
same,outcome,[8],inactive
same,outcome,[5],inactive
same,outcome,[9],inactive
COC(=O)[C@H](Cc1ccccc1)NC(=O)[C@@H](N)CC(=O)O (H-Asp-Phe-OMe),activation,[1],-0.395% (inactive) and 1.51% (inactive)
same,outcome,[4],inactive
CCCCOC(=O)CC(CC(=O)OCCCC)(OC(C)=O)C(=O)OCCCC,activation,[1],1.49% (inactive)
same,outcome,[4],inactive
CCOP(=S)(OCC)Oc1ccc2c(C)c(Cl)c(=O)oc2c1,activation,[3],-1.75% (inactive)
same,outcome,[4],inactive
same,outcome,[5],inactive
same,outcome,[9],inactive
Nc1ccc(S(=O)(=O)c2ccc(N)cc2)cc1,activation,[1],5.45% (inactive) and -0.614% (inactive)
same,outcome,[4],inactive
